{"source": "PubChem BioAssay", "note": "The source made the active and inactive calls.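 How the source made its calls: active means visually confirmed hit in the image check and inhibition above 20%; inconclusive means visually confirmed hit but inhibition not above 20%; inactive means no visual hit in the image check.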", "data": [{"experiment": "inhibitors of E-selectin induction by TNFa, primary screen, imaging, HUVEC, immunofluorescence, MLSMR starter and 10KST1 sets (AID 487);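 on inhibition: signal is fraction of cell area covered by stained E-selectin grains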;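 on nuclei count: 100% = median nuclei count of all wells on the same plate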", "details": "HUVEC TNFalpha-induced E-selectin immunofluorescence imaging, at 2 µM; inhibition: stronger effect = higher value; nuclei count: measured here: cell number, toxicity", "units": {"nuclei count": "%"}, "values": [{"smiles": "COc1ccc(C2=NO[C@@H]3C(=O)N(c4cccc(C)c4C)C(=O)[C@H]23)cc1OC", "nuclei count": 105, "inhibition": "-41.7% (inactive)"}, {"smiles": "CCOc1ccccc1NC(=O)CC1Nc2cc(C)c(C)cc2NC1=O", "note": "(stereo not given)", "inhibition": "-48.5% (inactive)", "nuclei count": 105}, {"smiles": "CC1=C(C(=O)OCc2ccccc2)C(c2ccc(C)o2)C2=C(CCCC2=O)N1", "note": "(stereo not given)", "nuclei count": 97, "inhibition": "29.9% (inactive)"}, {"smiles": "Cc1c(C)n(C)c2ccc(C(=O)NCc3cccs3)cc12", "nuclei count": 93.5, "inhibition": "11.8% (inactive)"}, {"smiles": "NC(=O)c1c(NC(=O)CN2CCCC2)sc2c1CCCC2", "inhibition": "15.2% (inactive)", "nuclei count": 84.6}, {"smiles": "CCOC(=O)c1sc(NC(=O)CSc2nnc3c4ccccc4n(CC)c3n2)nc1C", "inhibition": "-6.3% (inactive)", "nuclei count": 110}, {"smiles": "CCS(=O)(=O)N1CCCC(C(=O)NCCc2ccc(OC)c(OC)c2)C1", "note": "(stereo not given)", "inhibition": "45.8% (inactive)", "nuclei count": 109}, {"smiles": "CC(=O)n1cc(-c2ccncc2)c2ccccc21", "inhibition": "-74.9% (inactive)", "nuclei count": 106}, {"smiles": "CN(C1CCCCC1)S(=O)(=O)c1ccc(NC(=O)c2ccco2)cc1", "nuclei count": 112, "inhibition": "-28.1% (inactive)"}, {"smiles": "COc1cccc(CN2CCN(C(=O)CC(C)C)CC2)c1", "inhibition": "-45.8% (inactive)", "nuclei count": 132}]}]}
